Experimental findings from PubChem BioAssay (NCATS) are described below.

Molecules are shown by their SMILES. “And” between values parts separate entries of the source, which are not always exact repeats. Identical values can stand only once. Records with an inconclusive call do not appear. The source holds several records for some structures; these can differ, active in one and inactive in another. The source made the active and inactive calls. The call rests on the fitted dose curve; in most records, active means well fitted curve in the direction sought with a large enough effect; inconclusive means small, poorly fitted or top-dose-only effect, or another doubt; inactive means no such curve, though single readings can be large; an effect the other way counts as inactive or inconclusive.

Test [1] concerns the target Cytochrome P450 3A4 (Homo sapiens) (UniProt P08684). Kind of test: qHTS Assay for Inhibitors and Substrates of Cytochrome P450 3A4 (AID 884). Further: series mostly up to about 57 µM; on the % scale 0 is the no-effect control and ±100 the full control effect; nearly all actives have a fitted effect of over 50% in size. An outline of the steps:
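Luminescent readout of luciferin produced by CYP3A4 (20 nM) dealkylation of Luciferin-PPXE, 25 uM (its KM). NADPH-driven reaction ran 60 min at RT after 10 min compound preincubation; data scaled to 57 uM ketoconazole as 100% inhibition.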

Test [2] deals with Cytochrome P450 2C9 (Homo sapiens) (UniProt P11712). The test can be described thus: qHTS Assay for Inhibitors and Substrates of Cytochrome P450 2C9 (AID 883). Further: nearly all actives have a fitted effect of over 60% in size. Further: potency means the concentration at half of the fitted maximal effect. The gist of the method: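 Turnover of Luciferin-H (100uM, KM) by 10nM human CYP2C9 was measured over 60 min at 37C with NADPH regeneration; inhibitors and some substrates reduce luminescence. Data normalized to sulphaphenazole 57uM.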
Cytochrome P450 2C9 (Homo sapiens), sequence (P11712 whole entry, looked up): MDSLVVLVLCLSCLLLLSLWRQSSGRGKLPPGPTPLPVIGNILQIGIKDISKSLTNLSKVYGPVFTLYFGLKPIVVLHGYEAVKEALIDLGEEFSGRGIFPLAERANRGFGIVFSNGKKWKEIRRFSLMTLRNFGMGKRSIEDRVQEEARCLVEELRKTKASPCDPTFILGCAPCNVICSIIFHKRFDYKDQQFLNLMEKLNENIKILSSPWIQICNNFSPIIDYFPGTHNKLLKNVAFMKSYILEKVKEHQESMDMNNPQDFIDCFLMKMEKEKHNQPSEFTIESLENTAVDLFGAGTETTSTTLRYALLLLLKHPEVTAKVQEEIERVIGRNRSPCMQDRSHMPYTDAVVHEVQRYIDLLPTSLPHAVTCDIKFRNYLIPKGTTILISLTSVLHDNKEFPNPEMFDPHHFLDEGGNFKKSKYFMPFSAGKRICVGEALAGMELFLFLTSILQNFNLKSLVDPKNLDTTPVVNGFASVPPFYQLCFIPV

Test [3] has as its target Cytochrome P450 2D6 (Homo sapiens) (UniProt P10635). Kind of test: qHTS Assay for Inhibitors and Substrates of Cytochrome P450 2D6 (AID 891).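 Further: luciferin methyl ether substrate demethylated by CYP2D6 with NADPH regeneration; on the % scale 0 is the no-effect control and ±100 the full control effect; nearly all actives have a fitted effect of over 60% in size.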 An outline of the steps:
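Luminescent read-out of luciferin formed by 5 nM human CYP2D6 demethylating 30 uM Luciferin-ME EGE (Km level) over 60 min at room temperature after NADPH regeneration addition. Data normalized to full inhibition by 1.43 uM quinidine.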
For orientation: In qHTS, concentration-response curves come from the screen itself.

The target of test [4] is Cytochrome P450 2C19 (Homo sapiens) (UniProt P33261). Kind of test: qHTS Assay for Inhibitors and Substrates of Cytochrome P450 2C19 (AID 899). Further: nearly all actives have a fitted effect of over 60% in size. Further: potency means the concentration at half of the fitted maximal effect. An outline of the steps: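 Reactions contain 5nM enzyme, 10uM Luciferin-H EGE (KM) and 50mM KPO4; compound preincubates 10 min at 37C, NADPH regeneration starts turnover for 60 min. Luminescence after detection reagent gives activity.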
Cytochrome P450 2C19 (Homo sapiens), sequence (P33261 whole entry, looked up): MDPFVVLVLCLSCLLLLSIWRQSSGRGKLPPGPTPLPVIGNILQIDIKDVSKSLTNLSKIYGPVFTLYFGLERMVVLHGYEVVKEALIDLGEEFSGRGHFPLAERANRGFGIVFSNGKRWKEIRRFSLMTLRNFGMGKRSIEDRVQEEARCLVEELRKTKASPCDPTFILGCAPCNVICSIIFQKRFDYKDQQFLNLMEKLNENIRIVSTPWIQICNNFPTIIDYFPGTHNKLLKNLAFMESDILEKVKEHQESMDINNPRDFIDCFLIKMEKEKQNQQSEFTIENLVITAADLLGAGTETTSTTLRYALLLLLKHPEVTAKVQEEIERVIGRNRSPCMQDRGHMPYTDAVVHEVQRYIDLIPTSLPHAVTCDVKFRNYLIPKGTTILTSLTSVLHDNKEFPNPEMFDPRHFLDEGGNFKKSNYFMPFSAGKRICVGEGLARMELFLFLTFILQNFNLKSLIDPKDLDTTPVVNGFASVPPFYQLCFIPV

For test [5], the target named is Cytochrome P450 3A4 (Homo sapiens) (UniProt P08684). Kind of test: qHTS Assay for Activators of Cytochrome P450 3A4 (AID 885). Further: nearly all actives have a fitted effect of over 65% in size. An outline of the steps:
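Using 20nM recombinant human CYP3A4 in potassium phosphate (200mM), substrate Luciferin-PPXE at 25uM, luminescent luciferin detection followed a 60-min RT NADPH reaction; data scaled to 57 uM ketoconazole.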

Cytochrome P450 2D6 (Homo sapiens), sequence (P10635 whole entry, looked up): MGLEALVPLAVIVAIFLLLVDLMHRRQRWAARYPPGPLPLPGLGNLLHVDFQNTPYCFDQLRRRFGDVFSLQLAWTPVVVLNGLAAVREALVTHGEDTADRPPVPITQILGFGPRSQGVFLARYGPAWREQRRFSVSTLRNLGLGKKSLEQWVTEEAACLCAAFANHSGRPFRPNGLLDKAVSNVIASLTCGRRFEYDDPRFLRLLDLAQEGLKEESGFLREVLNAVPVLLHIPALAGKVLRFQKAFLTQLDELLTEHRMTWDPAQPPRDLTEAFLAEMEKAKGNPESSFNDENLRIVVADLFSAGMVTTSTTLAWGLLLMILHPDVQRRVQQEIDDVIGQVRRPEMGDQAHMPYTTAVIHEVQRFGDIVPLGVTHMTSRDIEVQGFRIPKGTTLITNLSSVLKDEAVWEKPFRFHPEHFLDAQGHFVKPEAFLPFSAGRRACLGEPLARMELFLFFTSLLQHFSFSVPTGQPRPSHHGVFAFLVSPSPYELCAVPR
Cytochrome P450 3A4 (Homo sapiens), sequence (P08684 whole entry, looked up): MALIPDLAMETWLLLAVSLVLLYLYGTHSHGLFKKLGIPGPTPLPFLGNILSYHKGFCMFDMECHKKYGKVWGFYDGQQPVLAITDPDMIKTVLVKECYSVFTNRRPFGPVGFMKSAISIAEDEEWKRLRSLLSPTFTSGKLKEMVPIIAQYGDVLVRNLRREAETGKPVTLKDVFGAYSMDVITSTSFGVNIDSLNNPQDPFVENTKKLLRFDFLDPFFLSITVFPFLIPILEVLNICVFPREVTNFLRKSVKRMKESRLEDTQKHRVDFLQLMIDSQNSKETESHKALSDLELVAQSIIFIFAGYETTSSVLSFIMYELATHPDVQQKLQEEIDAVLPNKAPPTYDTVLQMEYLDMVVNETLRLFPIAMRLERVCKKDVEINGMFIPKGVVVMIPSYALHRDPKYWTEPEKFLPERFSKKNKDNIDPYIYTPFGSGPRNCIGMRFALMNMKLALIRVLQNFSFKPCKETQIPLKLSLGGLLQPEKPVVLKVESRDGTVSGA

Turning to `CN(C)/C=N/c1cc(=O)n(Cc2ccccc2)c(=O)n1C`, the Potency result in test [1] is “inactive”.
Consider `CC(=O)OCC1OC(C#CCC2CCCCC2)C=CC1OC(C)=O` (stereo not drawn), for which the Potency result in test [2], in test [3] and in test [4] was “inactive” throughout.
With `C=CCC1(C)OC=Cc2nc3cc(Cl)c(Cl)cc3nc21` (stereo not drawn), the Potency entry in test [2] and in test [3] was “inactive” each time. In addition, the activity change, positive = activation in test [5] is -59.2% [at 11.4 µM] (inactive). The Potency in test [4] was 3.98 µM (active).
For the compound `CC12C=C(/C=C/c3ccc(C(F)(F)F)cc3)C(C)(C1)C(c1ccc(C(F)(F)F)cc1)CC2=O` (stereo not drawn), the Potency entry in test [2] and in test [4] was “inactive” each time. Further, in test [5], the activity change, positive = activation is -39% [at 11.4 µM] (inactive).
Regarding `O=C1CCCC=C1[C@H](CCc1ccccc1)OC(=O)c1ccc(Br)cc1`, the figures for the Potency in test [2] and in test [4] were 3.16 µM (active) and 1.58 µM (active), respectively. Further, the activity change, positive = activation in test [5] is -49.6% [at 11.4 µM] (inactive).
For `COC(=O)C/C=C/C(C)C(OCc1cccc(-c2ccccc2)c1)C1CCCCC1` (stereo not drawn), the Potency result in test [2], in test [3] and in test [4] was “inactive” throughout. Moreover, the activity change, positive = activation in test [5] is -35.3% [at 11.4 µM] (inactive).
For `COC(C1CCCCC1)C(C)C(OCc1cccc(Br)c1)C(C)CO` (stereo not drawn), the Potency entry in test [2] and in test [3] was “inactive” each time. Moreover, the Potency in test [4] is 1.58 µM (active).
Regarding `CC1CCC2C(=O)OC(CN=[N+]=[N-])CN2C1c1ccc(Br)cc1` (stereo not drawn), in test [2], the Potency entry is “inactive and 1 µM (active)”. In addition, the Potency entry in test [3] was “inactive”.
Regarding `CCCCCCC1=Cc2cc(OC)c(OC)cc2C(CC(=O)/C=C/OC)O1` (stereo not drawn), the Potency result in test [2], in test [3] and in test [4] was “inactive” in each case. For the same compound, in test [5], the activity change, positive = activation was -40.4% [at 11.4 µM] (inactive).
Turning to `COC(=O)C1=C(C)N(Cc2ccccc2)[C@]23O[C@](C(=O)OC)(C(=O)N2C1c1ccccc1)C1C(=O)N(C)C(=O)C13` (stereo partly drawn), the Potency entry in test [2], in test [3] and in test [4] was “inactive” throughout. Besides, the activity change, positive = activation in test [5] was -51.8% [at 11.4 µM] (inactive) and -36.4% [at 11.4 µM] (inactive).
Take `C/C=C/OC(=O)NC(c1cccc(C)c1)[C@@]1(C(=O)OCC)CCCC1=O` (stereo partly drawn): the Potency result in test [2] and in test [3] was “inactive” throughout. Besides, the activity change, positive = activation in test [5] was -48.2% [at 11.4 µM] (inactive). In test [4], the Potency was 1 µM (active).
As for `OCC1OC(c2ccc3c(c2)OCO3)C=CC1Oc1ccc(C2CCCC2)cc1` (stereo not drawn), the Potency entry in test [2] and in test [4] was “inactive” in each case. Besides, in test [5], the activity change, positive = activation is -50.7% [at 11.4 µM] (inactive).
